# According to PubChem BioAssay (NCI):
# About 83,000 compounds went through this panel and 20% of them were active in at least one assay; those are over-represented in the sample as a whole.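 Assay: single dose, 48 h. Readout: percent growth (0 = no net growth; negative = cell death). Active: <10.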 A number with no mark means an inactive call. The source made the active and inactive calls.
# Tested on: HOP-92 NSCLC
# Assay: NCI-60 one-dose screen, 48 h (100 = growth as untreated, 0 = no growth, -100 = all killed)
# Settings: 10 µM unless noted
row,Structure (SMILES),growth
1,Cc1c(C(=O)NC(Cc2ccccc2)C(O)C(=O)NCc2ccc(F)cc2)[nH]c2ccccc2c1=O (centres undefined),108%
2,Cc1cc(C(=O)c2ccccc2)c(C)c2c1[nH]c1ccc(Cl)cc12,54.8%
3,COc1ccc(C(=O)/C=C/c2c(C(F)(F)F)nc3sccn23)cc1OC,78.2%
4,O=Cc1c[nH]c2ccc(-c3csc4ccccc34)cc12,55.9%
5,Cc1ccc(/C=C/c2c(C(=O)/C=C/c3ccc(C(F)(F)F)cc3)c(C)nc3ccccc23)cc1,-76% (active)
6,N#CC1=C(/N=C/c2ccccc2)Oc2c(ccc3ccccc23)C1c1ccccc1 (centres undefined),50.4%
7,O=C(NCCc1ccc(O)c(O)c1)C12CC3CC(CC(C3)C1)C2,65.5%
8,Cc1cc(=O)[nH]c(N=Nc2c(O)[nH]c3ccccc23)n1,101%
9,COc1ccc2oc3c(C)c4c(c(C)c3c2c1)C(=O)N(Cc1ccccc1)C4=O,85.5%
10,COc1ccc2[nH]c(O)c(/C=c3/cc4c(c(-c5cc(OC)c(OC)c(OC)c5)n3)=Nc3ccccc3-4)c2c1,39.8%
11,CC(=O)c1nc(Nc2ccc(C)cc2)sc1C,73.2%
12,COc1ccc(N=C(c2ccccc2)C2C(=O)c3ccccc3C2=O)cc1,-11.2% (active)
13,CCCCc1ccc(Nc2ccc(Nc3ccc(CCCC)cc3S(=O)(=O)O)c3c2C(=O)c2ccccc2C3=O)c(S(=O)(=O)O)c1,59.4%
14,Cc1nn(-c2ccccc2)c2nc3c(c(-c4ccc(Cl)cc4)c12)CNC1(CCSCC1)N3,74.1%
